# Measurements published in ChEMBL document CHEMBL4513216, “Probing the Open Global Health Chemical Diversity Library for Multistage-Active Starting Points for Next-Generation Antimalarials” (ACS Infect Dis, 2020).
# Screen size: about 69,000 compounds; about 8,600 (12%) showed an effect of 50% or more. The sample as a whole holds a higher share of strong results than the screen did.
# Tested on: Plasmodium berghei
# Assay: Screen against P. berghei liver stage (PbLuc), transformed with Luciferase, at 10uM
# Assay type: functional, HepG2
# Settings: tested at 10 uM
row,Compound,INHIBITION
1,CCOC(=O)CNC(=O)N1CCOC(Cc2ccc(OC)cc2)C1 (stereo unspecified),-17.4%
2,Cc1ccsc1C(=O)N1CCc2ncc(Cn3cccn3)n2CC1,29.4%
3,CCN1Cc2cc3c(cc2NCCC1=O)OCO3,64.6%
4,COc1ccccc1C(C)(C)NC(=O)c1cc(NC(C)=O)ccc1F,-52.3%
5,CCc1c(C)nc2ccccc2c1N1CCC(NC(C)=O)CC1,37.2%
6,CC(NC(=O)NCc1cccnc1N(C)C)c1cccs1 (stereo unspecified),37.9%
7,COc1cccc2c1ccn2CCNC(=O)CCNc1ncccn1,38.5%
8,O=C(c1ccnc(N2CCOC(C(F)(F)F)C2)c1)N1CCCC1 (stereo unspecified),7.77%
9,O=C(c1ccc[nH]1)N1CC[C@@H](OCC2CC2)[C@@H]1Cc1cccnc1,-68.6%
10,COC[C@@]12CCO[C@@H]1CCN(C(=O)C1CC(F)(F)C1)C2,94.6%
11,Cc1cccc(CCC(=O)Nc2ccnn2C2CCS(=O)(=O)C2)c1 (stereo unspecified),37.1%
12,Cc1sc(CNS(N)(=O)=O)nc1-c1ccc(Cl)cc1,-20.6%
13,CC(C)C(NC(=O)NCCNc1ccccn1)c1cccs1 (stereo unspecified),50.4%
14,CC(C)N1CCCC(c2cc(C(F)(F)F)nc3nccn23)C1 (stereo unspecified),3.03%
15,O=C(c1ccc(F)cc1)N1C[C@@H]2COC[C@]2(COc2cccnc2)C1,55.7%
16,CCCc1nc(C)cc(NCc2ccc(S(N)(=O)=O)cc2)n1,18.5%
17,COCCNC(=O)N1CCN(C(=O)c2nsc3ccc(C)cc23)CC1,-32.1%
18,CCn1cnnc1C1CCN(C(=O)c2ccccc2F)CC1,21%
19,O=C(CNCCn1cccn1)NCC1(c2ccccc2)CCOCC1,25.4%
20,O=C(c1ccncc1)N1CCCC(c2cc(C(F)F)n3ncnc3n2)C1 (stereo unspecified),35.2%
21,CCC(CNC1CCN(C(=O)N(C)C)CC1)Oc1ccccc1C (stereo unspecified),18.2%
22,O=C(Cc1ccccc1O)NC1CCCN(c2ccccc2F)C1=O (stereo unspecified),26.4%

row,Compound,INHIBITION
1,N#Cc1c(N)nc2c(c1-c1c[nH]nc1C1CCCCC1)COCC2,11.5%
2,CC(C)Oc1ccc(CNC(=O)CN(C)S(C)(=O)=O)cc1F,13.375%
3,CNc1ncc(CN(C)c2nc(C)c3ccc(S(C)(=O)=O)cc3n2)cn1,-9.54%
4,Cc1nnc(CN(C)C2CCN(CCc3cccs3)C2)n1C (stereo unspecified),21.8%
5,CS(=O)(=O)NC[C@]12COC[C@H]1CN(CC1CCCC1)C2,6.82%
6,Cn1cccc1C(=O)N1CCN(Cc2cccnc2)c2ncccc2C1,10.5%
7,CCc1nc(C2CCCN2CCCS(=O)(=O)c2ccccc2)no1 (stereo unspecified),51.2%
8,CCc1n[nH]c(C2CN(Cc3nnc(C4CCC4)o3)CCO2)n1 (stereo unspecified),9.14%
9,COc1ccc(C2CCCN2S(=O)(=O)N(C)C)cc1 (stereo unspecified),-45.2%
10,Cc1nc(CNC(=O)NC2CCN(c3ncccc3Cl)C2)no1 (stereo unspecified),25.4%
11,CC(C)Cn1cc2nc(N3CCC(O)CC3)[nH]cc-2c1=O,66.5%
12,CCC[C@@H]1CN(Cc2ccccc2OC(F)(F)F)C[C@H]1NC(C)=O,19.7%
13,CCn1nc(C)cc1NC(=O)CCn1nc(C)c(Br)c1C,31.7%
14,OCc1cc2ccccc2nc1NCC1CC1,59.1%
15,Cc1ccc(CN2Cc3nnn(C)c3C(COCc3ccccn3)C2)s1 (stereo unspecified),-37.9%
16,Cc1nc(CN2CCN(C(=O)c3sccc3C)CC2)cs1,-117%
17,CCc1noc(C2CCCCN2C(=O)c2ccccc2)n1 (stereo unspecified),-45%
18,CO[C@H]1CC[C@H]2[C@H]1OCCN2Cc1ccc(F)c(F)c1,22.4%
19,CN1CCC(CCNC(=O)N2CCN(Cc3ccon3)CC2)CC1,23.5%
20,CCN1C[C@H]2C3(CCN(C(C)=O)CC3)CC[C@@]2(C(=O)N(C)C)C1,36.7%
21,OC(CN1CCN(CC2CC2)CC1)c1ccc(Br)cc1 (stereo unspecified),-63.6%
22,c1csc(CN2CCC3(CC2)COCCN3CC2CC2)n1,50.7%

row,Compound,INHIBITION
1,Cc1cnn(CC2CCCCN2CCCS(C)(=O)=O)c1 (stereo unspecified),5.03%
2,COCCn1ccnc1C1CCCN(c2ncnc3c2CCC3)C1 (stereo unspecified),57.5%
3,O=C(O)[C@@H]1CCN(C(=O)c2ccccn2)[C@@H]1c1ccc(F)cc1,-8.58%
4,CS(=O)(=O)CCCN(CCc1cccc(F)c1)C1CC1,-22.3%
5,CCC1=N[C@@]2(CC[C@@H]3CN(CC(=O)N(C)C)C[C@@H]32)C(=O)N1CC1CC1,-3.95%
6,Cn1cnc(S(=O)(=O)N2C[C@H](OCC3CC3)[C@H]3OCCC[C@H]32)c1,40.8%
7,CCc1nc2n(n1)CC(NCc1cnc(-c3ccccc3)nc1)CC2 (stereo unspecified),31.9%
8,COC1CN(C(=O)NC2CCCC2)CCC(=O)N(C)c2ccccc21 (stereo unspecified),56.3%
9,COc1cccc(Cc2nnc(SCCS(C)(=O)=O)o2)c1,49.1%
10,O=C1CCC(c2nc(C3CCN(C(=O)Cc4cccs4)CC3)no2)N1 (stereo unspecified),-31.1%
11,CC(C)CNC(=O)CC1(Cn2cnnn2)CCCCC1,67.3%
12,O=C(NCCn1ccnc1)c1ccn(-c2ccccc2)n1,1.78%
13,CCc1nc(CN2CCCN(C(=O)c3ccnc(C)n3)CC2)cs1,25.5%
14,CCN1CCC(CNS(=O)(=O)N2CCc3ccccc3C2)C1 (stereo unspecified),45.4%
15,COCC(=O)N1C[C@H]2CNC[C@@]2(C(=O)NCc2cc(C)n[nH]2)C1,59.5%
16,O=C(c1ccc2c(c1)COC2)N1CCN(CCO)CC1,21.5%
17,CC(CNC(=O)c1ccc(C#N)cc1)N1CCc2ccccc21 (stereo unspecified),83.2%
18,Nc1nccc(N2C[C@@H](CN3CCCCC3)[C@@H](CO)C2)n1,-2.39%
19,Cc1[nH]ccc1C(=O)Nc1cccc(CN2CCC(CO)CC2)c1,25.3%
20,Cc1cc(C)c(CNC(=O)NCC2COCCO2)c(=O)[nH]1 (stereo unspecified),23.45%
21,c1cc(CN2C[C@@H]3OCCN(CC4CCCO4)[C@@H]3C2)cs1 (stereo partly specified),46.2%
22,O=C(c1ccccn1)N1CCCN(Cc2nnc(C3CC3)o2)CC1,-57.4%

row,Compound,INHIBITION
1,CNCC(=O)N1CCC(c2ccnc(Nc3ccc(C)cn3)n2)C1 (stereo unspecified),56.3%
2,CCc1nnc2n1CCN(C(=O)c1ccc(-c3ccco3)[nH]c1=O)C2,-19.6%
3,O=C(C[C@@H]1COC[C@H]2CN(C3CCCC3)C[C@@H]12)N1CCCCO1,57.1%
4,COCC1c2c(cnn2CC2CC2)CCN1Cc1nccs1 (stereo unspecified),7.11%
5,CCOCC1CN(S(=O)(=O)CC)Cc2cnn(CC3CC3)c21 (stereo unspecified),31.7%
6,CC(C)CC(=O)N1CCc2nc(N3CCOCC3)nc(NC(C)C)c2C1,52.9%
7,Cc1c(C)n(Cc2ccccn2)c2nc3c(c(N)c12)CCCCC3,55.3%
8,Cc1ccc(OCC(C)NS(C)(=O)=O)cc1 (stereo unspecified),-1.7%
9,CC(NC(=O)CNc1cc2c(cc1Cl)NC(=O)CO2)c1ccco1 (stereo unspecified),17.1%
10,CS(=O)(=O)N1CCc2ccc(C(=O)N3CCn4ncnc4C3)cc21,-4.68%
11,c1cc(CN2CCC3(CC2)CC(N2CCCC2)CO3)co1 (stereo unspecified),-4.82%
12,Cc1ccc(NC(=O)CNC(C)CN2CCOCC2)c(F)c1 (stereo unspecified),41.5%
13,CNC(=O)NC(=O)C(C)N(C)CCCc1cc(-c2ccccc2)no1 (stereo unspecified),-14.18%
14,CC(=O)NCC(=O)N1CCN(Cc2cccnc2)c2ncccc2C1,-14%
15,O=C(C1CCOCC1)N1C[C@@H]2CC[C@H]1CN(C1Cc3ccccc3C1)C2,-59.3%
16,Cc1nc(CN2CC[C@@H]3[C@@H](CCC(=O)N3CCc3c[nH]cn3)C2)co1,44.8%
17,CN(Cc1cccnc1)[C@@H]1CN(C(=O)c2ccoc2)[C@@H]2CCCO[C@H]12,-2.35%
18,Cc1nn(C)c(C)c1-c1cc(-c2cnn(C)c2C2CC2)c(C#N)c(N)n1,34.5%
19,O=C(O)c1ccc(=O)n(CC(c2ccc(Cl)cc2)N2CCCCCC2)c1 (stereo unspecified),10.8%
20,CCC(C)(C)NC(=O)CSCc1ccc(S(=O)(=O)N(C)C)o1,3.73%
21,Cc1ccnc(NC(=O)C2CCN(CCCn3ccnc3)CC2)c1,61.9%
22,CC(=O)c1cccc(OCCCC(=O)N(C)CC(N)=O)c1,-25.1%

row,Compound,INHIBITION
1,CN(C)c1ccnc(C2CCCN2)n1 (stereo unspecified),10.45%
2,CCC(C)NS(=O)(=O)c1ccc(C=Cc2onc(C)c2NC(C)=O)cc1 (stereo unspecified),-9.55%
3,CCc1nc(C2CCCN2Cc2nc3ccccc3o2)no1 (stereo unspecified),20.2%
4,Cn1nccc1-c1nnn2c1COC(CNCc1nccs1)C2 (stereo unspecified),38.3%
5,Cc1csc(N2CCCN(C(=O)C(C)n3cncn3)CC2)n1 (stereo unspecified),17.4%
6,O=C1NCC(C(=O)Nc2ncc(Cc3cccc(F)c3)s2)N1 (stereo unspecified),12.7%
7,CCC1CCCN(Cc2nc3ccccc3c(=O)[nH]2)C1 (stereo unspecified),67.5%
8,Cc1cc(=O)c(C(=O)N2CCC(C(O)Cc3ccccc3)CC2)c(C)[nH]1 (stereo unspecified),35.8%
9,Cc1nc(O)cc(C2CCCN2CCO)n1 (stereo unspecified),13.5%
10,O=C([C@@H]1COC[C@H]2CN(CC3CC3)C[C@H]21)N1CCC(F)CC1,12.7%
11,N#Cc1ccc(C(=O)NS(=O)(=O)c2ccc(C#N)c(Cl)c2)cc1,57.2%
12,Cc1cccc(C)c1NC(=O)CNC(C)Cc1ccsc1 (stereo unspecified),34.6%
13,CO[C@H]1CN(Cc2ccc(F)c(F)c2)C[C@@]12CCCO2,35.2%
14,O=C(O)c1ccccc1-n1cnc(CN2CCCCCC2)c1,14.6%
15,CCC1c2ccsc2CCN1Cc1cc2c(cc1OC)OCCO2 (stereo unspecified),69.4%
16,c1ccc(CO[C@@H]2CO[C@@]3(CCN(Cc4ccccn4)C3)C2)nc1,1.58%
17,CCn1c(C)nnc1CN(C)C1CCN(CCS(=O)(=O)CC)C1 (stereo unspecified),-49.5%
18,CC(C)C(=O)NCCNC(=O)C12CCC(=O)N1c1cc(Cl)ccc1S2 (stereo unspecified),57.6%
